Compound activity as filed in PubChem BioAssay.
Most compounds without a hit are left out; they make up all but 3.4% or so of the library.
NR2F2 inh: inhibitors of human COUP-TFII (NR2F2) | inhibition, % at 8.6 µM | HEK293T NGFI-A luciferase reporter, luminescence | 0.7% of 370,000 active | P24468;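 active means inhibition above a per-plate cutoff, mean inhibition of test wells between control levels plus 3 SD, cut at about 38% in these data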;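 further: cells cotransfected with COUP-TFII expression vector driving the NGFI-A reporter; 0% = median of COUP-TF2 test wells and 100% = reporter-only cells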
Target sequence (P24468 whole entry, looked up): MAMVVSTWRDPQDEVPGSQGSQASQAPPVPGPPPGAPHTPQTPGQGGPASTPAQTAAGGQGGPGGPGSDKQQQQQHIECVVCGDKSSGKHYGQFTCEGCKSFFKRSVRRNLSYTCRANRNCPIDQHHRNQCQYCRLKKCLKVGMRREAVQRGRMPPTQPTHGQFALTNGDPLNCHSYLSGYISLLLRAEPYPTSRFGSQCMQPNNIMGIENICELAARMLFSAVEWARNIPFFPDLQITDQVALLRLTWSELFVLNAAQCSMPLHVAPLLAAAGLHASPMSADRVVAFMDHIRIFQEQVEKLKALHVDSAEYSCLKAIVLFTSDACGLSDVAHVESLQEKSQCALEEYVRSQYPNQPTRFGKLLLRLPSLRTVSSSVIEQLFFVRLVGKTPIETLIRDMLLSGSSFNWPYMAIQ
SMARCA2 act: increases SMARCA2 function in MMTV reporter cells | MG213 cells, MMTV-luciferase reporter, dexamethasone, overnight | activation, % at 9.1 µM | 1% of 370,000 active; in the data active means activation above about 7.8%;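 further: 0% = vehicle wells and 100% = reference activator wells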
H9c2 protect: protects H9c2 cardiomyocytes from peroxide injury | 0.63% of 360,000 active | protection from H2O2 cell death, % at 20 µM | H2O2 injury protection, ATPLite, 2 h;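 active means compounds giving at least 50% protection of heart cells from peroxide-induced death in the single-dose screen, raw or plate-pattern-corrected value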;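 further: 0% = DMSO wells with peroxide and 100% = DMSO wells without peroxide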
GAA850 FXN act: activators of GAA850 frataxin (FXN) promoter; HEK293 lucGAA850 FXN promoter luciferase reporter, 24 h; percent of 10 µM SAHA response; activation, % at 6 µM; 0.56% of 360,000 active; AID 540364;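 active means activation above the average of all compounds screened plus 3 SD, cutoff fixed separately per campaign, cut at about 7.5% in these data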;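 further: 0% = DMSO wells and 100% = 10 µM SAHA wells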
Gli-Sufu antag: Gli-Sufu pathway antagonism. Sufu-KO-LIGHT fibroblasts, Gli luciferase reporter luminescence. inhibition, % at 5 µM. 0.74% of 340,000 active. AID 588413;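 active means inhibition above about 55%, limit read from the data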;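 further: 0% = DMSO-treated cells and 100% = wells with medium but no cells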
GalR3 antagonist: human GalR3 antagonism. O60755. HEK293 GalR3-CNG cAMP membrane potential fluorescence; galR3 body fused to GalR1 C-terminus. inhibition, % at 3 µM. 0.44% of 360,000 active;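 active means inhibition above the screen-wide average plus 3 SD, cut at about 13% in these data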;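 further: forskolin and galanin both at EC90 stimulate the cells; cAMP rise reported by CNG channel membrane potential dye signal; 0% = forskolin plus galanin with DMSO and 100% = forskolin alone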
An asterisk follows results filed as active; . = not tested or not shown.

SMILES	NR2F2 inh	SMARCA2 act	H9c2 protect	GAA850 FXN act	Gli-Sufu antag	GalR3 antagonist
CCc1nc(SCc2ccc(F)cc2)[nH]c(=O)c1C#N	18.0	-0.4	2.1	0.9	0.8	-1.2
COc1ccc(OC)c(NC(=O)Nc2ccc(Cl)cc2)c1	.	.	-14.7	0.9	-44.1	.
Cc1ccc(-n2c(SCc3cccc(F)c3)nc3sc4c(c3c2=O)CCCC4)cc1	4.0	3.0	.	.	.	.
O=c1c2cc3cc4c(cc3nc2ncn1Cc1cccnc1)OCO4	2.6	-1.9	.	.	.	.
NC(=O)COc1ccc2oc(=O)cc(-c3cc4ccccc4o3)c2c1	-12.1	0.3	70.6*	1.2	-1.0	-7.1
NC(=O)c1ccc(Nc2nnc(-c3ccc(O)cc3)c3ccccc23)cc1	13.3	-2.2	59.1*	2.2	2.3	-0.7
NC(=O)N=Nc1c2[nH]c3ccccc3nc-2c2ccccc12	-29.9	7.0	59.6*	-1.9	-14.7	-4.0
O=C(COc1ncnc2ccccc12)c1ccc(Cl)cc1	-31.5	7.8*	7.9	1.5	-62.1	-1.2
O=C(N/N=C/c1c(O)ccc2ccccc12)c1[nH]ncc1Br	-29.3	-0.7	38.6	-7.1	66.7*	3.5
CCOC(=O)CSc1nnc(CSc2nc3ccccc3c(=O)[nH]2)n1-c1ccccc1	17.9	0.3	51.4*	1.0	-27.5	-3.1
Cc1ccccc1S(=O)(=O)NC(=O)C1(C)CCN1C(=O)Cc1cccs1 (stereo not drawn)	7.5	-0.2	-2.7	-1.5	.	-3.0
Nc1c(C(=O)NC2CC2)c2nc3ccccc3nc2n1-c1ccc2c(c1)OCO2	6.5	1.1	77.1*	-0.9	11.0	0.8
N/C(=N\NS(=O)(=O)c1ccccc1)c1ccccn1	-0.2	-5.1	51.2*	-1.1	-3.1	-2.1
OC(c1ccccc1)(c1ccccc1)C1CCN(CCCOc2ccc(Br)cc2)CC1	-1.5	2.2	.	.	.	.
COc1cc(OC)nc(/N=C/NO)n1	-17.4	-4.3	0.7	1.0	7.7	-4.5
N/C(=N\OC(=O)c1ccc2c(c1)OCO2)c1cccc(Br)c1	-20.6	2.9	-25.2	6.6	-16.2	-2.4
CCN1C(=O)/C(=C/c2nc3ccccc3c(=O)n2-c2ccccc2)c2ccccc21	-2.2	0.2	50.9*	5.1	15.2	-2.7
Oc1[nH]c2ccccc2c1N=Nc1cccc(Cl)c1	-19.2	1.5	-10.2	6.6	-37.6	-8.4
CCOC(=O)c1n[nH]c(=O)c2ccccc12	-16.9	2.0	35.7	2.8	5.0	-2.4
C[C@H]1CN([C@@H](C)CO)C(=O)c2cc(Br)cnc2O[C@H]1CN(C)C(=O)c1ccccn1	-11.8	-0.9	12.3	2.1	.	-6.3
NNC(=O)c1ccc(CSc2cccc3cccnc23)cc1	3.6	-2.8	-6.1	0.5	-12.2	-5.4
Cc1cc(N/N=C/c2ccc(O)c(C)c2O)nc(-c2ccccc2O)n1	11.5	-5.2	35.6	-8.9	-4.4	-10.0
Cc1ccc(Nc2nc(N)c3ccccc3n2)cc1Cl	-28.9	1.2	-19.1	3.4	-58.0	-12.8
O=C(CNC(=O)c1nc[nH]c1C(=O)NCC(=O)OCc1ccccc1)OCc1ccccc1	-0.8	-0.2	96.4*	-2.3	-16.4	-2.7
COc1cc(/C=C2/C(=O)c3cccc([N+](=O)[O-])c3C2=O)c(Br)cc1O	2.3	-3.7	-14.4	2.8	13.8	-5.6
SMILES	NR2F2 inh	SMARCA2 act	H9c2 protect	GAA850 FXN act	Gli-Sufu antag	GalR3 antagonist
COC(=O)c1cc2c(n1S(=O)(=O)c1ccc(C)cc1)C(=O)C(=O)c1[nH]cc(C(=O)OCc3ccccc3)c1-2	.	.	-20.3	-10.2	86.6*	.
O=S(=O)(c1ccccc1Br)N(Cc1cn(Cc2ccccc2)nn1)C1CC1	-0.6	-5.1	.	.	.	.
COc1cc(Br)cc(C=Nc2cccc(C(F)(F)F)c2)c1O	0.7	4.7	53.4*	-1.5	-4.9	-7.2
CCOC(=O)c1cnc2ccc(C(=O)OC)cc2c1NCCc1ccc(OC)c(OC)c1	-5.5	-1.4	53.1*	0.8	16.8	3.0
O=c1oc2ccccc2cc1-c1csc(Cc2nc(-c3ccc(Cl)cc3)cs2)n1	2.5	-2.4	-12.7	1.6	18.0	8.7
O=C(/C=C\Nc1ccccn1)c1ccccc1	-22.3	4.9	-35.1	-3.6	-72.0	-3.3
Cc1sc2nc(CC(=O)N3CCCC3)[nH]c(=O)c2c1C	-6.6	0.1	19.5	1.6	-5.7	0.1
Cc1ccnc2c1ccc1c(C)ccnc12	.	.	29.8	-11.7	90.8*	.
O=C(COc1ccccc1)Nc1cc(C(F)(F)F)ccc1N1CCCC1	22.0	-1.9	-11.1	3.6	-11.0	-6.1
COc1ccc(-c2nc3c(c(SCC(=O)N4CCOCC4)n2)Cc2c(CO)cnc(C)c2O3)cc1	0.5	-1.0	76.9*	0.3	20.7	-4.8
O=C(O)/C=C/C(=O)Nc1ccc(Oc2ncnc3cc(Cl)ccc23)nc1	.	.	.	.	6.4	.
CN(CCO)c1cccc2c1S(=O)(=O)N(Cc1cn(Cc3ccc(Cl)cc3)nn1)Cc1ccccc1O2	6.1	-3.8	.	.	.	.
CCOc1ccc2nc(NC(=O)CN3CCC(n4nnc5cc(F)ccc54)CC3)sc2c1	21.8	-0.5	69.9*	0.8	6.2	-1.5
CNC(=O)[C@@H](NC(=O)[C@H](CC(C)C)[C@H](O)C(=O)NO)C(C)(C)C	27.1	-9.2	.	.	.	.
O=C(Nc1ccc2c(c1)OCO2)c1ccc2c(c1)OCO2	-54.4	5.2	-13.4	1.9	-62.6	-4.1
O=c1[nH]n(Cc2ccccc2)c(=O)c2ccccc12	-22.1	-1.0	56.5*	5.3	-12.9	-4.4
CCCCCOC(=O)c1[nH]c2c(c1C)C(=O)CC(c1ccco1)C2 (stereo not drawn)	.	.	-33.9	-1.1	69.0*	.
CCOC(=O)CSc1nnc(CSc2nc3sc4c(c3c(=O)[nH]2)CCC4)n1C	-8.2	-4.4	66.3*	-1.9	3.6	-4.6
CCOC(=O)c1c(NC(=O)COC(=O)c2ccc(O)cc2)sc(C(=O)N(C)C)c1C	2.5	-3.2	63.4*	-1.9	4.8	10.1
O=C1NC(=O)c2c(Br)c(Br)c(Br)c(Br)c21	1.1	-4.9	59.4*	1.4	9.0	-3.7
CC1C/C(=C/c2ccccn2)C(=O)/C(=C/c2ccccn2)C1 (stereo not drawn)	.	.	-8.8	-15.8	34.2	.
Cc1cccc(NC(=O)CSc2nnnn2-c2cccnc2)c1	4.3	4.6	2.9	-0.5	2.0	4.5
CNS(=O)(=O)c1ccc2nc(NC(=O)/C=C/c3ccco3)sc2c1	12.3	4.2	64.4*	1.2	-7.9	-4.5
CCOC(=O)C1=C(C)NC(C)=C(C(=O)OCC)C1C(=O)OCC(=O)NC1CCCCC1	8.0	-4.4	83.3*	-1.7	16.2	1.7
Cc1nc2ccc(S(=O)(=O)c3ccc4nc(C)[nH]c4c3)cc2[nH]1	-16.0	0.1	-0.1	-0.6	-3.0	-1.5
Cc1nc(N/N=C/c2ccccn2)sc1C	25.4	-4.9	.	.	58.5*	-6.5
COc1cccc(/C=N/Nc2nn3cnnc3c3ccccc23)c1O	0.1	-0.8	50.1*	-4.7	-8.8	-1.2
